Reference: PubChem BioAssay (NCATS)
Records with an inconclusive call do not appear. Active and inactive are the calls of the source. Calls come from the whole dose curve; as a rule, active = well fitted inhibition curve with a large enough effect in the polarisation, with a control signal flat (not every such curve was filed as active); inconclusive = small, poorly fitted or top-dose-only effect, or effect the other way; inactive = flat fitted curve, though single readings scatter; the % refers to the polarisation.

biological target: Peptidyl-prolyl cis-trans isomerase NIMA-interacting 1 (Homo sapiens) (UniProt Q13526); assay: qHTS Validation Assay to Find Inhibitors of Pin1 (AID 504536); conditions: Pin1 fluorescence polarization peptide binding assay; series mostly up to 57.5 µM; activity, negative = inhibition: at the top concentration
Excerpt: NIH Molecular Libraries Probe Production Network [MLPCN]
NIH Chemical Genomics Center [NCGC]
The unique chemical properties of Pro allow for the adoption of two completely distinct amide bond conformations (cis and trans). Peptidyl-prolyl cis/trans isomerases (PPIases) are evolutionary conserved enzymes that catalyze cis/trans isomerization of peptidyl-prolyl peptide bonds. Distinct from all other PPIases such as cyclophilins and FK506-binding proteins (FKBPs), Pin1 binds a subset of phos.Ser/Thr-Pro-containing proteins using its protein-targeting WW domain and isomerizes only specific phos.Ser/Thr-Pro bonds, which cannot be effectively catalyzed by other known PPIases.
Pin1-catalyzed conformational regulation can control a spectrum of activities of many key regulators in diverse cellular processes such as cell growth, genotoxic and other stress responses, immune response, germ cell development, neuronal differentiation and survival. Pin1 has emerged as a novel molecular timer that modulates its multiple targets at various steps of a given cellular process to synergistically control the amplitude and duration of a cellular response or process. Importantly, Pin1 is tightly regulated by multiple levels and its deregulation has an important role in a growing number of pathological conditions, including cancer, Alzheimer's disease, aging, asthma and microbial infection, providing a potentially new therapeutic option.
The goal of this screen is to find small-molecule inhibitors of Pin1 using a fluorescence polarization competition assay. A HiFluor-488-labeled peptide binds to the active site of Pin1 and can be displaced by compounds. Compounds were screened as a concentration-titration series that ranged from 57 uM to 0.7 nM.
NCGC Assay Protocol Summary:
Pin1 (0.6 uM) was dispensed into black, solid 1536-well plates at 2 uL/well in 10 mM HEPES (pH 7.5), 10 mM NaCl, 0.01% Tween20, 1 mM DTT, and 1% glycerol. Then, 23 nL of compounds or DMSO were delivered to each well using a pin tool. Two uL of Pin1-1b-HiFluor488 peptide (10 mM HEPES (pH 7.5), 10 mM NaCl, 0.01% Tween20, 1 mM DTT, and 1% glycerol, 0.02 uM Pin1-1b-HiFluor488) was then dispensed, and plates were incubated at room temperature for 10 min. The plates were measured on a ViewLux plate reader for fluorescence polarization signal using a 480/20 nM nm excitation filter and 540/25 nM nm S and P emission filters with a 20 second exposure. The %Activity was determined from the corrected fluorescence polarization values. Unlabeled Pin1-1c peptide was used as a control (3.5 mM two-fold serial; 20 uM final concentration) along with a 1x (0.3 uM) and 0x (no-enzyme) Pin1 enzyme control to normalize %Activity of identified inhibitors; 0x enzyme values corresponded to 100%Activity (full inhibition), while 1x Pin1 enzyme values were used to normalize 0%Activity (no inhibition).
Concentration-response curves were fitted to the signals arising from the resulting fluorescence polarization. The concentration-effect curves were then classified based on curve quality (r2), response magnitude and degree of measured activity, and compounds were subsequently categorized based on their curve class.
Keywords: Peptidyl prolyl isomerase, Pin1, fluorescence polarization, MLSMR, MLPCN, NIH Roadmap, qHTS, NCGC
Potency is the fitted concentration of half-maximal effect.

Peptidyl-prolyl cis-trans isomerase NIMA-interacting 1 (Homo sapiens), sequence (Q13526 whole entry, looked up): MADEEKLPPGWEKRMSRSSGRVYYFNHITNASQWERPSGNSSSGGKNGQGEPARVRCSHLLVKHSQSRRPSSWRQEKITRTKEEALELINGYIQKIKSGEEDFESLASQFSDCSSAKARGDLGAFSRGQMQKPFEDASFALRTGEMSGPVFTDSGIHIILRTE

| Compound | activity, negative = inhibition | Potency |
| --- | --- | --- |
| COC(=O)C(N)Cc1ccc(Cl)cc1 (stereo not given) | -1.27% (inactive) | – |
| CCC1(O)CC2CN(CCc3c([nH]c4ccccc34)[C@@](C(=O)OC)(c3cc4c(cc3OC)N(C)C3[C@]45CCN4CC=C[C@@](CC)([C@@H](OC(C)=O)[C@]3(O)C(=O)OC)[C@H]45)C2)C1 (stereo not given in full) | 1.13% (inactive) | – |
| Fc1ccc(CN(C2=NCCN2)c2c(Cl)cccc2Cl)cc1 | 6.24% (inactive) | – |
| O=C1C2C=CC=CC2=NC(=S)N1CCN1CCC(=C(c2ccc(F)cc2)c2ccc(F)cc2)CC1 (stereo not given) | 0.126% (inactive) | – |
| Nc1ccc(CCNc2ncnc3c2ncn3C2OC(CO)C(O)C2O)cc1 (stereo not given) | -2% (inactive) | – |
| NCCNS(=O)(=O)c1cccc2c(Cl)cccc12 | 0.203% (inactive) | – |
| [N-]=[N+]=Nc1ccc(C(=O)CSC[C@H](NC(=O)CC[C@H](N)C(=O)O)C(=O)NCC(=O)O)cc1 | – | 23.9 µM (active) |
| NCCCCN=C(N)N | 7.65% (inactive) | – |
| O=C(O)CCC(=O)N1CCCC1C(=O)O (stereo not given) | 3.33% (inactive) | – |
| Nc1ccc(N2C(=O)c3ccccc3C2=O)c(Cl)c1 | 0.133% (inactive) | – |
| N[C@@H](Cc1ccc(F)cc1)C(=O)O | -3.35% (inactive) | – |
| CCCCCCCCCCCCCCSCC(=O)O | – | 23.9 µM (active) |
| CN1CCCC1CCOC(C)(c1ccccc1)c1ccc(Cl)cc1 (stereo not given) | -6.95% (inactive) | – |
| CCCc1c(-c2ccc(O)cc2)nn(-c2ccc(O)cc2)c1-c1ccc(O)cc1 | -1.37% (inactive) | – |
| COc1ccc(-c2ccc(N)[n+](CCCC(=O)O)n2)cc1 | 1.05% (inactive) | – |
| Cc1nc(N=Nc2ccc(C(=O)O)cc2)c(COP(=O)(O)O)c(C=O)c1O | – | 26.9 µM (active) |
| N=S(=O)(O)Cc1noc2ccccc12 | 1.64% (inactive) | – |
| N[C@@H](Cc1ccc(O)c(I)c1)C(=O)O | -3.37% (inactive) | – |
| C[C@H]1CC2C3CCC4=CC(=O)C=C[C@]4(C)[C@@]3(Cl)[C@@H](O)C[C@]2(C)[C@@]1(O)C(=O)CO (stereo not given in full) | -1.52% (inactive) | – |
| CCC1(O)CC2CN(CCc3c([nH]c4ccccc34)[C@@](C(=O)OC)(c3cc4c(cc3OC)N(C=O)C3[C@]45CCN4CC=C[C@@](CC)([C@@H](OC(C)=O)[C@]3(O)C(=O)OC)[C@H]45)C2)C1 (stereo not given in full) | -8.56% (inactive) | – |

| Compound | activity, negative = inhibition | Potency |
| --- | --- | --- |
| CC(C)NC[C@H](O)COc1ccc(CC(N)=O)cc1 | 7.94% (inactive) | – |
| S=C(S)N1CCCC1 | 5.13% (inactive) | – |
| CC(C)[C@@H]1CC[C@@H](C)C[C@@H]1P(=O)(c1ccccc1)c1ccccc1 | 5.72% (inactive) | – |
| CN1Cc2sccc2C(c2ccc(O)c(O)c2)C1 (stereo not given) | 21.3% (inactive) | – |
| O=c1onc2cnc3ccccc3n12 | 0.898% (inactive) | – |
| CCCCCCC(=O)OC1CC(C)(C)NC(C)(C)C1 | -12.7% (inactive) | – |
| Cc1cc2c(cc1Cl)N(C(=O)Nc1ccnc3ccccc13)CC2 | 12.4% (inactive) | – |
| C=C1C[C@@]23CC[C@H]4[C@@](C)(CCC[C@@]4(C)C(=O)OC4OC(CO)C(O)C(O)C4O)[C@@H]2CC[C@]1(OC1OC(CO)C(O)C(O)C1OC1OC(CO)C(O)C(O)C1O)C3 (stereo not given in full) | -9.29% (inactive) | – |
| NC1CCN(O)C1=O (stereo not given) | -2.25% (inactive) | – |
| O[Si](CCCN1CCCCC1)(c1ccc(F)cc1)C1CCCCC1 (stereo not given) | 5.05% (inactive) | – |
| COc1ccc2c(c1)c(CC(=O)O)c(C)n2Cc1ccc(Cl)cc1 | -4.5% (inactive) | – |
| Oc1cc(O)c2c(c1)O[C@H](c1ccc(O)c(O)c1)[C@@H](O)C2 | -0.59% (inactive) | – |
| [Li+] | 3.07% (inactive) | – |
| Cc1ccccc1/C=C/C1=NCCN1 | -0.652% (inactive) | – |
| CCCOC(=O)c1c(-c2ccccc2)nc(CC)c(C(=O)SCC)c1CCC | 3.13% (inactive) | – |
| C=CCN1CCc2cc(O)c(O)cc2C(c2ccccc2)C1 (stereo not given) | -0.514% (inactive) | – |
| CCc1ccc2c(-c3cccc(Cl)c3)nc(=O)n(CC)c2n1 | 2.52% (inactive) | – |
| CN[C@H](CC(=O)O)C(=O)O | -4.53% (inactive) | – |
| CC(=O)O[C@H]1CC2(C)[C@@H](C[C@@H](O)[C@H]3[C@@]4(C)CC[C@@H](O)[C@@H](C)[C@@H]4CC[C@@]32C)C1=C(CCC=C(C)C)C(=O)O (stereo not given in full) | 1.11% (inactive) | – |
| C=C1C[C@@]23CC[C@H]4[C@@](C)(CCC[C@@]4(C)C(=O)O)[C@@H]2CC[C@]1(O)C3 | 0.494% (inactive) | – |
